Sm TGR inh = S. mansoni TGR enzyme inhibition | purified TGR, DTNB reduction, TNB absorbance 405 nm | Potency, µM (titrated, usually from 114 µM), usual class: inhibitors | 3% of 360,000 active | AID 485364; further: nearly all actives have a fitted effect of over 60% in size
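Kinetic colorimetric format: TGR-catalysed, NADPH-driven DTNB reduction monitored via TNB absorbance. Enzyme dispensed at 20 nM; compound exposure 15 min at room temperature before reaction start.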
Pf growth 96h = P. falciparum growth inhibition at 96 hour, primary screen for plastid delayed-death inhibitors; P. falciparum luciferase reporter growth, 96 h; 6.9% of 320,000 active; Potency, µM (series often up to 28.7 µM), actives largely listed as inhibitors
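Readout is luminescence from an integrated firefly luciferase in P. falciparum. Red cells, 2% hematocrit and 0.05% parasitemia final, were cultured with compound through two parasite generations (96 hours) at 37 C, 5% CO2.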
AmpC detergent = inhibitors of E. coli AmpC beta-lactamase with detergent. P00811. 0.041% of 370,000 active. AmpC hydrolysis of nitrocefin, absorbance 480 nm, 0.01% Triton. Potency, µM (doses to about 114 µM), usual class: inhibitors; further: nearly all actives have a fitted effect of over 25% in size
Target sequence (P00811 whole entry, looked up): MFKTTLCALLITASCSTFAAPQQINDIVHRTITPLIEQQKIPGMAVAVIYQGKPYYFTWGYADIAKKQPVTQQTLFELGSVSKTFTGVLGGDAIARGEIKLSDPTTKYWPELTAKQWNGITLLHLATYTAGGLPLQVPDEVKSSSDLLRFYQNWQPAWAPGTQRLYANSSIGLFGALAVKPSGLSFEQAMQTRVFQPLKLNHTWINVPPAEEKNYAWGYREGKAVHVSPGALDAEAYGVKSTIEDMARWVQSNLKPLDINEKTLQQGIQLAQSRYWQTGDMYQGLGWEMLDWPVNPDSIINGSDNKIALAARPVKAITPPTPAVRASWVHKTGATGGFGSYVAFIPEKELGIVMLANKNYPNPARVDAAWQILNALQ
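AmpC (5.3 nM in the dispensed reagent) in 20 mM phosphate pH 7.0 with 0.01% (detergent screen) or 0.0001% Triton X-100 was preincubated with compounds for 15 min at room temperature. Nitrocefin was then added from an 800 uM solution, and hydrolysis was followed at 480 nm.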
Pf growth 48h = inhibits P. falciparum growth in the first generation, 48 h; P. falciparum luciferase growth in erythrocytes, 48 h; Potency, µM (top dose mostly 28.7 µM), actives largely listed as inhibitors; 5.9% of 310,000 active; AID 504832
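Growth was read as firefly luciferase luminescence after a 48 h, 37 C, 5% CO2 exposure of compounds to reporter-bearing P. falciparum cultures (0.1% parasitemia, 2% hematocrit final) in Albumax-supplemented RPMI 1640.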
SARS PLpro yeast = inhibitors of SARS-CoV papain-like protease in yeast; S. cerevisiae expressing SARS-CoV PLpro, growth rescue; Potency, µM (titrated, usually from 32.9 µM), usual class: activators; 0.19% of 330,000 active; calls by dose curve; further: nearly all actives have a fitted effect of over 55% in size
AmpC no deterg = AmpC beta-lactamase inhibition without detergent. P00811. AmpC nitrocefin hydrolysis, absorbance 480 nm, 0.0001% Triton. Potency, µM (titrated, usually from 57.1 µM), most hits filed as inhibitors. 0.52% of 330,000 active. AID 485341; further: nearly all actives have a fitted effect of over 20% in size
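20 mM phosphate pH 7.0 + 0.01% (detergent screen) or 0.0001% Triton X-100; 5.3 nM AmpC reagent; cpd preinc 15 min RT; nitrocefin (800 uM stock) to start; A480 q20 s × 4 min; Activity was normalised to no-enzyme and no-compound control wells.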
Numbers stand for hits; [ ] = remark or other dose. Sampled rows, rich in hits. Any-hit rate of the full collection: about 12%. Unless noted, the call rests on the fitted dose curve; in most records, active means well fitted curve in the direction sought with a large enough effect; inconclusive means small, poorly fitted or top-dose-only effect, or another doubt; inactive means no such curve, though single readings can be large; an effect the other way counts as inactive or inconclusive.

Screening COC(=O)C1Cc2c([nH]c3ccccc23)C(C(C)C)N1 (stereo unspecified) returned Sm TGR inh inconclusive, Pf growth 96h 1.3µM, AmpC detergent inactive, Pf growth 48h inactive, SARS PLpro yeast inactive and AmpC no deterg inactive.
For CCOC(=O)C1CCCN(C(=O)Cn2sc3nc(C)cc(C)c3c2=O)C1 (stereo unspecified) the results were Sm TGR inh inconclusive, Pf growth 96h inactive, AmpC detergent 45µM, SARS PLpro yeast inactive and AmpC no deterg 14µM.
COc1ccccc1C(=O)NC1(C(F)(F)F)C(=O)Nc2c1c(=O)[nH]c(=O)n2-c1ccccc1 (stereo unspecified) was read as Sm TGR inh inactive and AmpC detergent inactive.
Cc1ccc(-n2c(SCC(=O)c3c(N)n(C4CC4)c(=O)[nH]c3=O)nnc2N2CCOCC2)cc1 was read as Sm TGR inh inactive, Pf growth 96h inconclusive, AmpC detergent inconclusive, Pf growth 48h 10.4µM, SARS PLpro yeast inactive and AmpC no deterg inactive.
For COc1ccccc1C(=O)NC(=O)Cn1nc(C)c([N+](=O)[O-])c1C the results were Sm TGR inh inactive, Pf growth 96h inactive, AmpC detergent inconclusive, Pf growth 48h inconclusive, SARS PLpro yeast inactive and AmpC no deterg inactive.
`CCC(C)n1c(SCc2ccccc2)nc2ccsc2c1=O` (stereo unspecified) gave Sm TGR inh inactive, Pf growth 96h 4.1µM, AmpC detergent inactive, Pf growth 48h inconclusive, SARS PLpro yeast inactive and AmpC no deterg inactive.
Screening O=C(CN1C(=O)NC2(CCCC2)C1=O)N1CCN(Cc2ccccc2)CC1 returned Sm TGR inh inactive, Pf growth 96h inactive, AmpC detergent inactive, Pf growth 48h inconclusive, SARS PLpro yeast inactive and AmpC no deterg inactive.
Screening CCOC(=O)c1sc(=S)n(-c2ccc(C)cc2)c1SC returned Sm TGR inh inactive, Pf growth 96h 0.465µM, AmpC detergent inactive, Pf growth 48h 1.17µM, SARS PLpro yeast inactive and AmpC no deterg inactive.
CCOc1ccccc1NC(=O)/C=C/c1ccc(S(=O)(=O)N2CCOCC2)cc1 was read as Sm TGR inh inactive, Pf growth 96h 4.7µM, AmpC detergent inactive, Pf growth 48h 4.7µM, SARS PLpro yeast inactive and AmpC no deterg inactive.
CCCNC(=O)C1CC(=O)N(c2ccc(OCc3ccc(F)cc3)cc2)C1 (stereo unspecified) was read as Sm TGR inh inactive, Pf growth 96h inconclusive, AmpC detergent inactive, Pf growth 48h inactive, SARS PLpro yeast inactive and AmpC no deterg inactive.
`COc1ccc(NC(=O)CN2CCN(c3ccccc3C)CC2)cc1` gave Sm TGR inh inactive, Pf growth 96h inconclusive, AmpC detergent inconclusive, Pf growth 48h inactive, SARS PLpro yeast inactive and AmpC no deterg inactive.
CC(=O)Cc1nsc(Nc2ccc(F)cc2)n1 was read as Sm TGR inh inactive, Pf growth 96h 10µM, AmpC detergent inactive, Pf growth 48h inactive, SARS PLpro yeast inactive and AmpC no deterg inactive.
Screening c1ccc(CNc2nc(N3CCN(Cc4ccccc4)CC3)nc3ccccc23)cc1 returned Sm TGR inh inactive, Pf growth 96h inconclusive, AmpC detergent inactive, Pf growth 48h 5.2µM, SARS PLpro yeast inactive and AmpC no deterg inactive.
CCOC(=O)[C@H]1[C@H]2COc3ccc(C)cc3[C@@H]2N2C(=O)c3cc(Br)ccc3NC(=O)[C@@]12C was read as SARS PLpro yeast inactive and AmpC no deterg inactive.
`Cc1cccc(N(C)C(=O)CCNS(=O)(=O)c2ccc3c(c2)CCN3C(=O)C2CC2)c1` gave Sm TGR inh inconclusive and AmpC detergent inactive.
`O=C(Cn1nc2c(cc1=O)CCCC2)NCc1ccccc1` gave Sm TGR inh inactive and AmpC detergent inactive.
Cc1ccccc1S(=O)(=O)Cc1ccc(C(=O)NCCCN2CCCC(C)C2)o1 (stereo unspecified) was read as Sm TGR inh inconclusive, Pf growth 96h 2.3µM, AmpC detergent inactive, Pf growth 48h inactive, SARS PLpro yeast inactive and AmpC no deterg inactive.
O=C1CC(Nc2ccc(N3CCOCC3)cc2)C(=O)N1Cc1ccccc1 (stereo unspecified) was read as Sm TGR inh 20µM, Pf growth 96h inconclusive, AmpC detergent inconclusive, Pf growth 48h inactive, SARS PLpro yeast inactive and AmpC no deterg inactive.
For CCOc1ccccc1CNC(=O)Cn1nc(C)c2nn(-c3ccc(Cl)cc3)c(C)c2c1=O the results were Sm TGR inh inactive and AmpC detergent inactive.
Screening COc1ccccc1-n1c(SCC(=O)NCc2ccc3c(c2)OCO3)nc2cc([N+](=O)[O-])ccc21 returned Sm TGR inh inactive, Pf growth 96h inconclusive, AmpC detergent inactive, Pf growth 48h inconclusive, SARS PLpro yeast inactive and AmpC no deterg inactive.
Screening COc1ccc(C2c3[nH]c4ccccc4c3C[C@H]3C(=O)N(C)CC(=O)N23)cc1OC (stereo partly specified) returned Sm TGR inh inactive, Pf growth 96h inconclusive, AmpC detergent inactive, Pf growth 48h inconclusive, SARS PLpro yeast inactive and AmpC no deterg inactive.
Screening COC(=O)CC1C(=O)NCCN1C(=O)c1ccc2oc(C(C)C)nc2c1 (stereo unspecified) returned Sm TGR inh inactive, Pf growth 96h 15µM, AmpC detergent inactive, Pf growth 48h inactive, SARS PLpro yeast inactive and AmpC no deterg inactive.
`Cc1ccc2c(c1)cc1c(=O)n(CC(=O)NC(C)CCc3ccccc3)nc(C)n12` (stereo unspecified) gave Sm TGR inh inactive and AmpC detergent inactive.
Screening CC(=O)N1C(C(=O)O)Cc2c([nH]c3ccccc23)C1(C)C (stereo unspecified) returned Sm TGR inh inactive, Pf growth 96h inactive, AmpC detergent inactive, Pf growth 48h inconclusive, SARS PLpro yeast inactive and AmpC no deterg inactive.
CN(C)c1ccc(C(CNS(=O)(=O)c2ccc([N+](=O)[O-])cc2)N2CCOCC2)cc1 (stereo unspecified) was read as Sm TGR inh inactive, Pf growth 96h inactive, AmpC detergent inconclusive, Pf growth 48h inactive, SARS PLpro yeast inactive and AmpC no deterg inactive.
For COc1cccc(CSc2nc3cc4c(cc3cc2C)OCCO4)c1 the results were Sm TGR inh inactive, Pf growth 96h 5.9µM, AmpC detergent inactive, Pf growth 48h inactive, SARS PLpro yeast inactive and AmpC no deterg inactive.
For CCN1CCN(c2cc(C)c3cc(NC(=O)c4cccs4)ccc3n2)CC1 the results were Sm TGR inh inactive, Pf growth 96h inconclusive, AmpC detergent inactive, Pf growth 48h 2.1µM, SARS PLpro yeast inactive and AmpC no deterg inactive.
COc1ccc(N/C=C2/CCCCC2=O)cc1 was read as Sm TGR inh 40µM, Pf growth 96h inconclusive, AmpC detergent inactive, Pf growth 48h inactive, SARS PLpro yeast inactive and AmpC no deterg inactive.

Bioassay records deposited in PubChem BioAssay by National Center for Advancing Translational Sciences (NCATS).
